# Results: PubChem BioAssay (NCI)
# Where “and” joins values, the source holds several entries; their conditions need not be identical. Equal entries are not always repeated. This is part of a sample that, as a whole, favours compounds with a hit. Of some 83,000 tested, about 20% had one in any assay.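 Compound tested at a single concentration for 48 hours in 96-well plates; a percent growth value below 10 was scored as active.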 Calls of active or inactive are those of the source.
# Legend:
# Experiment in all cases: NCI-60 one-dose screen, 48 h (100 = growth as untreated, 0 = no growth, -100 = all killed)
# Settings in all cases: 10 µM unless noted
# [1] = tested on: DU-145 prostate
# [2] = tested on: K-562 leukemia
# [3] = tested on: MALME-3M melanoma
# [4] = tested on: MDA-MB-231 breast
# [5] = tested on: RXF 393 renal
# [6] = tested on: SF-268 CNS
# [7] = tested on: SF-295 CNS
# [8] = tested on: SF-539 CNS
# [9] = tested on: UACC-257 melanoma
# [10] = tested on: M14 melanoma
# [11] = tested on: HCT-15 colon
# [12] = tested on: HT29 colon
# [13] = tested on: SNB-75 CNS
# [14] = tested on: SNB-19 CNS
# [15] = tested on: U251 CNS
# [16] = tested on: PC-3 prostate
# [17] = tested on: SK-MEL-5 melanoma
# [18] = tested on: UACC-62 melanoma
# [19] = tested on: LOX IMVI melanoma
# [20] = tested on: SK-MEL-28 melanoma
Compound,growth [1],growth [2],growth [3],growth [4],growth [5],growth [6],growth [7],growth [8],growth [9],growth [10],growth [11],growth [12],growth [13],growth [14],growth [15],growth [16],growth [17],growth [18],growth [19],growth [20]
CCN(CC)CCOc1ccc2c(c1)C(=O)c1cc(OCCN(CC)CC)ccc1-2,74.6% (inactive) and 64.7% (inactive),41.7% (inactive) and -9.47% (active),98.2% (inactive) and 80.2% (inactive),65.5% (inactive) and 78.5% (inactive),71.4% (inactive),75.1% (inactive) and 54.8% (inactive),82.6% (inactive) and 71.5% (inactive),50% (inactive) and 38.4% (inactive),89.9% (inactive) and 88.6% (inactive),91.7% (inactive) and 83.4% (inactive),78.2% (inactive) and 39% (inactive),8.16% (active) and 6.92% (active),74.9% (inactive) and 67.1% (inactive),83.9% (inactive) and 75.7% (inactive),53.6% (inactive) and 61.3% (inactive),70.6% (inactive) and 35.9% (inactive),95% (inactive) and 95.5% (inactive),105% (inactive) and 103% (inactive),52.3% (inactive) and 37.3% (inactive),123% (inactive) and 108% (inactive)
CC(CN=Cc1ccccc1O)N=Cc1ccccc1O (stereo not given),121% (inactive) and 105% (inactive),78.7% (inactive) and 88.2% (inactive),124% (inactive) and 110% (inactive),111% (inactive) and 104% (inactive),102% (inactive) and 91% (inactive),108% (inactive) and 91% (inactive),112% (inactive),94.9% (inactive) and 87.9% (inactive),87.7% (inactive) and 121% (inactive),106% (inactive) and 102% (inactive),105% (inactive) and 97.2% (inactive),115% (inactive) and 110% (inactive),104% (inactive) and 82.4% (inactive),96.1% (inactive) and 101% (inactive),96.6% (inactive) and 104% (inactive),96% (inactive) and 95.8% (inactive),102% (inactive) and 106% (inactive),107% (inactive) and 105% (inactive),101% (inactive) and 88.8% (inactive),117% (inactive) and 102% (inactive)
O=C1c2ccccc2C(=O)N1/N=C/c1ccc2c(c1)OCO2,116% (inactive),99.8% (inactive),110% (inactive),87.2% (inactive),107% (inactive),103% (inactive),129% (inactive),101% (inactive),99.7% (inactive),99.7% (inactive),98.2% (inactive),94.3% (inactive),104% (inactive),93% (inactive),99.8% (inactive),74.1% (inactive),105% (inactive),90.3% (inactive),100% (inactive),103% (inactive)
CN1C(=O)C(N=Nc2ccc([N+](=O)[O-])cc2)SC1=S (stereo not given),90.7% (inactive) and 89.2% (inactive),43.1% (inactive),80.1% (inactive) and 99.9% (inactive),76.7% (inactive) and 87% (inactive),80% (inactive) and 94.2% (inactive),65.2% (inactive) and 67.6% (inactive),185% (inactive) and 46.3% (inactive),67.2% (inactive) and 68.2% (inactive),76.3% (inactive) and 84.2% (inactive),59.6% (inactive) and 59.5% (inactive),51.7% (inactive) and 50.8% (inactive),64.4% (inactive) and 80.4% (inactive),85.9% (inactive) and 91.5% (inactive),69.4% (inactive) and 81.4% (inactive),62.8% (inactive) and 69.4% (inactive),55.5% (inactive) and 50.8% (inactive),71.3% (inactive) and 73.7% (inactive),29.8% (inactive) and 38.4% (inactive),41.9% (inactive) and 51.5% (inactive),86.6% (inactive) and 95.9% (inactive)
CC(C)Cc1ccc(C(C)C(=O)NCc2ccc(Cn3c(=O)sn(CCCI)c3=O)cc2)cc1 (stereo not given),94% (inactive) and -88.2% (active),3.55% (active),92.4% (inactive) and -74.4% (active),92.1% (inactive) and -62% (active),-94.8% (active),91% (inactive) and -64.5% (active),96.1% (inactive) and 35.9% (inactive),88.7% (inactive) and -96.6% (active),77.8% (inactive) and -19.9% (active),88.8% (inactive) and -66.9% (active),101% (inactive) and -54.2% (active),61.7% (inactive) and -58.7% (active),95.4% (inactive) and -73.6% (active),85.4% (inactive) and 37.4% (inactive),83.4% (inactive) and -70.5% (active),93.6% (inactive) and -70% (active),74.2% (inactive) and -96.6% (active),95.2% (inactive) and -83.2% (active),99.6% (inactive) and -96.6% (active),106% (inactive) and -72.2% (active)
O=S(=O)(Nc1ccccc1)C1CCCCC1,108% (inactive) and 113% (inactive),97.6% (inactive) and 93.8% (inactive),121% (inactive) and 123% (inactive),106% (inactive) and 105% (inactive),120% (inactive) and 118% (inactive),99% (inactive) and 114% (inactive),105% (inactive) and 110% (inactive),109% (inactive) and 95.4% (inactive),108% (inactive) and 107% (inactive),101% (inactive) and 99.5% (inactive),109% (inactive) and 102% (inactive),99.1% (inactive) and 99.6% (inactive),86.7% (inactive) and 94.7% (inactive),101% (inactive) and 107% (inactive),109% (inactive) and 102% (inactive),92.6% (inactive) and 105% (inactive),110% (inactive),92.6% (inactive) and 105% (inactive),109% (inactive) and 95.5% (inactive),110% (inactive) and 108% (inactive)
CCOc1ccc2cc(-c3nn(CC4CCNCC4)c4ncnc(N)c34)ccc2c1,108% (inactive) and 57.5% (inactive),59.3% (inactive) and -8.9% (active),73.7% (inactive) and -54.7% (active),86.5% (inactive) and 15.6% (inactive),55.4% (inactive) and 18% (inactive),80.6% (inactive) and 41.1% (inactive),108% (inactive) and 74.5% (inactive),77.4% (inactive) and 40.2% (inactive),-52.9% (active),91.5% (inactive) and -42.6% (active),81.7% (inactive) and 29.8% (inactive),69.6% (inactive) and 18.5% (inactive),52.9% (inactive) and 24.8% (inactive),102% (inactive) and 65.9% (inactive),83.3% (inactive) and 40.2% (inactive),78% (inactive) and 31.4% (inactive),90.5% (inactive) and -2.12% (active),14.7% (inactive),83% (inactive) and 5.47% (active),104% (inactive) and -35.3% (active)
